Source: PubChem BioAssay AID1508622 (National Center for Advancing Translational Sciences (NCATS), 2021)
A number with no mark means an inactive call. The source made the active and inactive calls. The call rests on the fitted dose curve; in most records, active means well fitted activation curve with a large enough effect; inconclusive means small, poorly fitted or top-dose-only effect; inactive means no such curve, though single readings can be large or run the other way.

Experiment: Confirmatory qHTS for Identification of Small Molecule Activators of Huntingtin-Antisense Promoter Activity
Details: HEK293 HTT-AS promoter firefly luciferase reporter, 24 h; series mostly up to 57.5 µM; activity change, positive = activation: at the top concentration
Text: Assay Provider: Russell L. Margolis M.D.
Department Neurology, Johns Hopkins University School of Medicine, Baltimore, MD
Huntington's Disease (HD) is a neurodegenerative disorder caused by a CAG repeat expansion in exon 1 of huntingtin (HTT). While there are currently no disease-modifying treatments for HD, recent efforts have focused on development of nucleotide-based therapeutics to lower HTT expression. As an alternative to siRNA or oligonucleotide methods, we hypothesized that suppression of HTT expression might be accomplished by small molecules that either (1) directly decrease HTT expression by suppressing HTT promoter activity or (2) indirectly decrease HTT expression by increasing the promoter activity of HTT-AS, the gene antisense to HTT that appears to inhibit expression of HTT.
We developed and employed a high throughput screen for modifiers of HTT and HTT-AS promoter activity using luminescent reporter HEK293 cells; of the 52,041 compounds tested, we identified 898 replicable hits. We used a rigorous stepwise approach to assess compound toxicity and the capacity of the compounds to specifically lower huntingtin protein in 5 different cell lines, including HEK293 cells, HD lymphoblastoid cells, mouse primary neurons, HD iPSCs differentiated into cortical-like neurons, and HD hESCs. We found no compounds which were able to lower huntingtin without lowering cell viability in all assays, though the potential efficacy of a few compounds at non-toxic doses could not be excluded.
SEQUENCE No. (1, 2, 3, etc.); […] (e.g., Cells, Incubation, Reagent, etc.); VALUE and DESCRIPTION.
1; Reagent; 4 uL; 2,500 Hek293 luciferase reporter cells per wells
3; Compound; 23 nL; Control inhibitor / compound library
5; Reagent; 2.5 uL; Firefly Luc reagent; Dual-Glo Luciferase Reporter Assay System (Promega)
6; Time; 10 min; room temperature incubation
7; Detection; Luminescence; FLuc
NOTES (numbers refer to sequence above)
1; High-throughput screening, measuring luminescence from a Hek293 luciferase reporter, was performed in 1,536 well white-walled tissue-culture treated plates. 2,500 cells were plated in 4 uL of Opti-MEM per well using a Multidrop Combi Reagent Dispenser (ThermoFisher).
2; Assay plates were cultured for 24 hours.
3; Control inhibitor (PTC124; final concentration of 50 uM) and compound library (at final concentrations of 460 nM - 57.5 uM) were added to the assay plate using the Kalypsis Pintool Robotic System equipped with 1536 pinheads.
4; Cells were then incubated for 24 hours at 37C prior to luminescence measurements.
5; In all cases, luminescence was measured using the Dual-Glo Luciferase Reporter Assay System (Promega) following the manufacturer's instructions.
6; Room temperature incubation.
7; Luminescence signal was obtained using the PerkinElmer ViewLux plate reader. Results were normalized to vehicle control (0% activity) and zero RLU (-100% activity).
Potency means the concentration at half of the fitted maximal effect.

Row | SMILES | activity change, positive = activation [%] | Potency
1 | COc1ccc(Nc2c3c(nc4ccc(NC(=O)/C=C/c5cccc(OC)c5OC)cc24)CCCC3)cc1OC | -95 | –
2 | Cc1c(C(=O)Nc2ccc(F)cc2)oc2ccc(S(=O)(=O)N3CCCCCC3)cc12 | -29.7 | –
3 | Cc1oc(-c2ccc(C(=O)NCCCOC(C)C)cc2)nc1CS(=O)(=O)c1ccccc1 | -33.7 | –
4 | CCCCOC(=O)c1ccc(NC(=O)c2sc3nc(C)cc(C)c3c2N)cc1 | -52.3 | –
5 | COc1ccc(C(=O)N2CCC(c3nc4ccccc4s3)CC2)cc1Cl | -92.9 | –
6 | CCc1ccc(-n2c(SCC(=O)NC(C)CC)nc3n[nH]c(C)c3c2=N)cc1 (stereo not given) | -9.19 | –
7 | Cc1cccc2sc(N3CCN(C(=O)CS(=O)(=O)c4ccc(F)cc4)CC3)nc12 | -37 | –
8 | CCOC(=O)C1CCC(CN(Cc2ccc(Cl)cc2)S(=O)(=O)c2cc(Cl)cc(Cl)c2)CC1 (stereo not given) | -93.1 | –
9 | COc1ccc(NC(=O)c2ccc(-c3nc(CSc4ccccc4)c(C)o3)cc2)c(OC)c1 | -23.6 | –
10 | COc1ccc(CNC(=O)Nc2ccc3c(c2)N(C)C(=O)c2ccccc2S3)cc1OC | -38.8 | –
11 | COc1ccc(-c2nc(CNS(=O)(=O)c3ccc(F)cc3)cs2)cc1 | -77.2 | –
12 | Cc1cccc(NC(=O)c2cnn(-c3ccccc3)c2-n2cccc2)c1C | -33.2 | –
13 | Cc1ccc(C)c(N2CCN(C(=O)Cn3cnc4nc5c(cc4c3=O)CCCC5)CC2)c1 | -40.7 | –
14 | Cc1ccccc1OCC(=O)NCC(c1ccc(Cl)cc1)N1CCOCC1 (stereo not given) | -44.9 | –
15 | CCc1ccc(NC(=O)c2ccc(F)c(S(=O)(=O)NCCc3ccc(OC)c(OC)c3)c2)cc1 | -35.1 | –
16 | CCOC(=O)c1cnc2ccc(OC)cc2c1Nc1ccc(OCc2ccccc2Cl)cc1 | -79.2 | –
17 | Cc1cc(NC(=O)CCc2nc3cccnc3n2-c2ccccc2)ccc1Br | -26.5 | –
18 | CCC1=C(c2ccc(C)cc2)S(=O)(=O)N=C1N1CCC(C(=O)NCCc2ccc(Cl)cc2)CC1 | -68.7 | –
19 | CC(=O)C1=C(c2ccc(Cl)c(Cl)c2)N(C(C)=O)n2c(C)nnc2S1 | -74.3 | –
20 | O=C(Nc1ccc(Br)cc1)c1cc(S(=O)(=O)NC2CCCC2)ccc1F | -17.5 | –

Row | SMILES | activity change, positive = activation [%] | Potency
21 | CC(C)[C@H](C(=O)Nc1ccc(C(=O)NO)cc1)c1ccccc1 | – | 1.9 µM (active)
22 | CCOC(=O)C1CCC(CN(Cc2ccccc2)S(=O)(=O)c2ccc(Cl)cc2)CC1 (stereo not given) | -34 | –
23 | CCc1ccc(CNC(=O)c2sc3ncccc3c2-n2c(C)ccc2C)cc1 | -42.3 | –
24 | Cn1c(Oc2ccc(F)cc2)nc2c1c(=O)n(Cc1ccccc1Cl)c(=O)n2C | -49.8 | –
25 | Cc1cccc(-n2nc(C)c(C(=O)Nc3cc(C)ccc3C)c2-n2cccc2)c1 | -22.1 | –
26 | CCC(=O)C1=C(c2cccc([N+](=O)[O-])c2)N(C(=O)CC)n2c(nnc2C2CCCCC2)S1 | -47.3 | –
27 | CCc1cccc(C)c1NC(=O)Cn1cc2c(n1)CCCC2 | -85.6 | –
28 | COc1ccc(C(=O)NCC(c2cccnc2)N2CCc3ccccc32)cc1 (stereo not given) | -45.2 | –
29 | Cc1ccc(S(=O)(=O)Nc2cccc(-c3ccc(N4CCCCC4)nn3)c2)s1 | – | 1.51 µM (active)
30 | Cc1ccc(-c2cc(N)n(Cc3cccc(Cl)c3)n2)cc1 | -47.6 | –
31 | O=C(Nc1ccc(Oc2ccccc2)cc1)C1CCN(S(=O)(=O)c2ccccc2)CC1 | -51.1 | –
32 | CCn1cc(C(=O)N2CCN(c3ccc(C)cc3)C(C)C2)c(=O)c2cc(S(=O)(=O)N3CCCC3)ccc21 (stereo not given) | 1.12 | –
33 | Cc1cccc(N2CCN(S(=O)(=O)c3ccc4c(c3)C(C(C)C)C(=O)N4)CC2)c1C (stereo not given) | -93.9 | –
34 | O=S(=O)(NCCc1csc2nc(-c3ccccc3)nn12)c1ccc(Oc2ccccc2)cc1 | -94.1 | –
35 | COCCn1c2c([n+](Cc3cnccn3)c1C)C(=O)c1ccccc1C2=O | -94 | –
36 | CC(C)(C)C(=O)NCCc1nc2ccccc2n1CCCCOc1ccc(Cl)cc1 | -34.8 | –
37 | CCc1c(C)sc2c1CCN(Cc1ccc(F)cc1)C2c1ccccc1 (stereo not given) | -9.25 | –
38 | Cc1nnc(N2CCN(c3cccc(C(F)(F)F)c3)CC2)c2c1nnn2Cc1ccccc1 | -69 | –
39 | Cc1ccccc1NC(=O)c1sc2nc3c(cc2c1N)CN(Cc1ccccc1)CC3 | -27.9 | –
40 | COc1ccc(NC(=O)c2ccc(-c3nc(CSc4ccc(C)cc4)c(C)o3)cc2)cc1Cl | -52.9 | –
